# Data as given in the supplement of paper PMC12282887.
# ± gives the standard deviation of the averaged measurements.
# How the values were obtained:
# Assay in all cases: promoter activity interaction Z-score (Lux/OD deviation from empty-vector control); higher = stronger promoter induction by the compound
# [1] = test system: E. coli BW25113 acrABp lux reporter
# Summary of the method: (§1)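 Four 1:2 dilutions of each compound were tested in biological duplicates on E. coli BW25113 carrying low-copy luxCDABE promoter reporters, either wild type or deleted for one of three genes. Cultures of 40 µl LB Lennox in 384-well plates were kept at 37°C and read for OD600 and luminescence every 30 min for 12 h. Integration windows were 0–8 h for wild type and 1–9 h for deletion strains, and wells under 10% of the median growth value were discarded. The score is a Z-transformed residual of growth-normalised luminescence relative to a control fit.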
# [2] = test system: E. coli BW25113 marRABp lux reporter
# Summary of the method: as §1
# [3] = test system: E. coli BW25113 micFp lux reporter
# Summary of the method: as §1
# [4] = test system: E. coli BW25113 ompFp lux reporter
# Summary of the method: as §1
# [5] = test system: E. coli BW25113 robp lux reporter
# Summary of the method: as §1
# [6] = test system: E. coli BW25113 soxSp lux reporter
# Summary of the method: as §1
# [7] = test system: E. coli BW25113 tolCp lux reporter
# Summary of the method: as §1
# [8] = 22.5 µg/ml, genetic background: wild type
# [9] = 22.5 µg/ml, genetic background: ΔmarA
# [10] = 22.5 µg/ml, genetic background: Δrob
# [11] = 22.5 µg/ml, genetic background: ΔsoxS
# [12] = 45 µg/ml, genetic background: wild type
# [13] = 45 µg/ml, genetic background: ΔmarA
# [14] = 45 µg/ml, genetic background: Δrob
# [15] = 45 µg/ml, genetic background: ΔsoxS
# [16] = 90.1 µg/ml, genetic background: wild type
# [17] = 90.1 µg/ml, genetic background: ΔmarA
# [18] = 90.1 µg/ml, genetic background: Δrob
# [19] = 90.1 µg/ml, genetic background: ΔsoxS
# [20] = 180.2 µg/ml, genetic background: wild type
# [21] = 180.2 µg/ml, genetic background: ΔmarA
# [22] = 180.2 µg/ml, genetic background: Δrob
# [23] = 180.2 µg/ml, genetic background: ΔsoxS
smiles,measurement,setting,value
CC(=O)Oc1ccccc1C(=O)O [Acetylsalicylic acid],promoter activity interaction Z-score,[1]; [8],-0.0985 ± 0.4
same,promoter activity interaction Z-score,[1]; [9],-0.517 ± 0.098
same,promoter activity interaction Z-score,[1]; [10],-0.0077 ± 0.088
same,promoter activity interaction Z-score,[1]; [11],-0.0154 ± 0.64
same,promoter activity interaction Z-score,[1]; [12],-0.074 ± 0.32
same,promoter activity interaction Z-score,[1]; [13],0.0467 ± 0.55
same,promoter activity interaction Z-score,[1]; [14],0.166 ± 0.1
same,promoter activity interaction Z-score,[1]; [15],0.231 ± 0.27
same,promoter activity interaction Z-score,[1]; [16],-0.285 ± 0.52
same,promoter activity interaction Z-score,[1]; [17],-0.333 ± 1.1
same,promoter activity interaction Z-score,[1]; [18],-0.137 ± 0.07
same,promoter activity interaction Z-score,[1]; [19],0.467 ± 0.76
same,promoter activity interaction Z-score,[1]; [20],0.092 ± 0.075
same,promoter activity interaction Z-score,[1]; [21],-0.505 ± 0.22
same,promoter activity interaction Z-score,[1]; [22],0.377 ± 0.044
same,promoter activity interaction Z-score,[1]; [23],1.71 ± 1.2
same,promoter activity interaction Z-score,[2]; [8],0.161 ± 0.7
same,promoter activity interaction Z-score,[2]; [9],0.108 ± 0.13
same,promoter activity interaction Z-score,[2]; [10],0.479 ± 0.51
same,promoter activity interaction Z-score,[2]; [11],0.261 ± 0.009
same,promoter activity interaction Z-score,[2]; [12],0.512 ± 0.54
same,promoter activity interaction Z-score,[2]; [13],0.152 ± 0.14
same,promoter activity interaction Z-score,[2]; [14],0.623 ± 0.14
same,promoter activity interaction Z-score,[2]; [15],0.318 ± 0.23
same,promoter activity interaction Z-score,[2]; [16],0.0791 ± 0.33
same,promoter activity interaction Z-score,[2]; [17],-0.0396 ± 0.066
same,promoter activity interaction Z-score,[2]; [18],0.404 ± 0.071
same,promoter activity interaction Z-score,[2]; [19],0.469 ± 0.2
same,promoter activity interaction Z-score,[2]; [20],1.81 ± 0.28
same,promoter activity interaction Z-score,[2]; [21],1.65 ± 0.22
same,promoter activity interaction Z-score,[2]; [22],2.07 ± 0.099
same,promoter activity interaction Z-score,[2]; [23],1.89 ± 0.43
same,promoter activity interaction Z-score,[3]; [8],0.2 ± 0.11
same,promoter activity interaction Z-score,[3]; [9],0.0379 ± 0.26
same,promoter activity interaction Z-score,[3]; [10],0.404 ± 0.28
same,promoter activity interaction Z-score,[3]; [11],0.0828 ± 0.038
same,promoter activity interaction Z-score,[3]; [12],0.294 ± 0.19
same,promoter activity interaction Z-score,[3]; [13],0.0785 ± 0.071
same,promoter activity interaction Z-score,[3]; [14],0.518 ± 0.31
same,promoter activity interaction Z-score,[3]; [15],0.285 ± 0.12
same,promoter activity interaction Z-score,[3]; [16],0.237 ± 0.08
same,promoter activity interaction Z-score,[3]; [17],0.0592 ± 0.067
same,promoter activity interaction Z-score,[3]; [18],1.19 ± 0.68
same,promoter activity interaction Z-score,[3]; [19],0.855 ± 0.27
same,promoter activity interaction Z-score,[3]; [20],1.38 ± 0.096
same,promoter activity interaction Z-score,[3]; [21],0.189 ± 0.12
same,promoter activity interaction Z-score,[3]; [22],2.72 ± 0.048
same,promoter activity interaction Z-score,[3]; [23],2.65 ± 0.019
same,promoter activity interaction Z-score,[4]; [8],0.15 ± 0.52
same,promoter activity interaction Z-score,[4]; [9],-0.0334 ± 0.0097
same,promoter activity interaction Z-score,[4]; [10],-0.332 ± 0.11
same,promoter activity interaction Z-score,[4]; [11],-0.533 ± 0.19
same,promoter activity interaction Z-score,[4]; [12],0.0711 ± 0.62
same,promoter activity interaction Z-score,[4]; [13],-0.0561 ± 0.37
same,promoter activity interaction Z-score,[4]; [14],-0.229 ± 0.49
same,promoter activity interaction Z-score,[4]; [15],-0.162 ± 0.16
same,promoter activity interaction Z-score,[4]; [16],-0.597 ± 0.69
same,promoter activity interaction Z-score,[4]; [17],-0.411 ± 0.14
same,promoter activity interaction Z-score,[4]; [18],-0.956 ± 0.38
same,promoter activity interaction Z-score,[4]; [19],0.0662 ± 0.72
same,promoter activity interaction Z-score,[4]; [20],-0.594 ± 0.36
same,promoter activity interaction Z-score,[4]; [21],-0.771 ± 0.14
same,promoter activity interaction Z-score,[4]; [22],-0.628 ± 0.52
same,promoter activity interaction Z-score,[4]; [23],-0.165 ± 0.36
same,promoter activity interaction Z-score,[5]; [8],0.17 ± 0.36
same,promoter activity interaction Z-score,[5]; [9],-0.635 ± 0.24
same,promoter activity interaction Z-score,[5]; [10],0.299 ± 0.26
same,promoter activity interaction Z-score,[5]; [11],-0.394 ± 1.1
same,promoter activity interaction Z-score,[5]; [12],0.406 ± 0.86
same,promoter activity interaction Z-score,[5]; [13],0.328 ± 0.074
same,promoter activity interaction Z-score,[5]; [14],0.109 ± 1.1
same,promoter activity interaction Z-score,[5]; [15],0.454 ± 0.65
same,promoter activity interaction Z-score,[5]; [16],-0.235 ± 0.3
same,promoter activity interaction Z-score,[5]; [17],0.332 ± 0.19
same,promoter activity interaction Z-score,[5]; [18],-0.142 ± 0.65
same,promoter activity interaction Z-score,[5]; [19],0.2 ± 0.77
same,promoter activity interaction Z-score,[5]; [20],-0.797 ± 0.23
same,promoter activity interaction Z-score,[5]; [21],-0.595 ± 0.25
same,promoter activity interaction Z-score,[5]; [22],-0.635 ± 0.52
same,promoter activity interaction Z-score,[5]; [23],-0.507 ± 0.57
same,promoter activity interaction Z-score,[6]; [8],0.245 ± 0.03
same,promoter activity interaction Z-score,[6]; [9],0.396 ± 0.012
same,promoter activity interaction Z-score,[6]; [10],0.336 ± 0.03
same,promoter activity interaction Z-score,[6]; [11],0.386 ± 0.52
same,promoter activity interaction Z-score,[6]; [12],0.214 ± 0.2
same,promoter activity interaction Z-score,[6]; [13],0.405 ± 0.076
same,promoter activity interaction Z-score,[6]; [14],0.388 ± 0.19
same,promoter activity interaction Z-score,[6]; [15],0.494 ± 0.84
same,promoter activity interaction Z-score,[6]; [16],0.119 ± 0.042
same,promoter activity interaction Z-score,[6]; [17],0.218 ± 0.23
same,promoter activity interaction Z-score,[6]; [18],0.406 ± 0.2
same,promoter activity interaction Z-score,[6]; [19],0.157 ± 0.64
same,promoter activity interaction Z-score,[6]; [20],0.054 ± 0.12
same,promoter activity interaction Z-score,[6]; [21],0.327 ± 0.073
same,promoter activity interaction Z-score,[6]; [22],0.525 ± 0.097
same,promoter activity interaction Z-score,[6]; [23],0.502 ± 1.1
same,promoter activity interaction Z-score,[7]; [8],0.458 ± 0.6
same,promoter activity interaction Z-score,[7]; [9],-1.26 ± 1.6
same,promoter activity interaction Z-score,[7]; [10],-0.642 ± 0.11
same,promoter activity interaction Z-score,[7]; [11],0.238 ± 0.11
same,promoter activity interaction Z-score,[7]; [12],0.0937 ± 0.17
same,promoter activity interaction Z-score,[7]; [13],0.783 ± 0.48
same,promoter activity interaction Z-score,[7]; [14],0.602 ± 0.1
same,promoter activity interaction Z-score,[7]; [15],0.898 ± 0.65
same,promoter activity interaction Z-score,[7]; [16],0.202 ± 0.78
same,promoter activity interaction Z-score,[7]; [17],1.21 ± 0.39
same,promoter activity interaction Z-score,[7]; [18],1.08 ± 0.51
same,promoter activity interaction Z-score,[7]; [19],1.29 ± 0.033
same,promoter activity interaction Z-score,[7]; [20],-0.456 ± 0.15
same,promoter activity interaction Z-score,[7]; [21],-0.659 ± 0.06
same,promoter activity interaction Z-score,[7]; [22],1.91 ± 0.78
same,promoter activity interaction Z-score,[7]; [23],2.01 ± 0.4
